Sampled rows, rich in hits. Any-hit rate of the full collection: about 12%.
HP1b chromo inh: HP1-beta chromodomain-methylated histone interaction inhibition; AlphaScreen HP1-beta / biotin-H3K9me3 peptide binding; Potency, µM (doses to about 114 µM), for the others: top-dose activity change, negative = inhibition, most hits filed as inhibitors; P83916; actives 0.56% (n = 390,000); also: nearly all actives have a fitted effect of over 70% in size
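HP1-beta protein (50 nM final) preincubated 30 min at room temperature with biotinylated H3(1-18)K9me3 peptide (50 nM) in PBS pH 7.4, 0.01% Tween-20, then compound added for 30 min. AlphaScreen streptavidin donor/nickel chelate acceptor beads (10 ug/mL final), 30 min dark, luminescence read.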
JMJD2A Tudor: JMJD2A Tudor domain (human) inhibition; actives 4.4% (n = 390,000); Potency, µM (highest dose often 114 µM), without a hit: at the top dose activity change, negative = inhibition, usual class: inhibitors; AlphaScreen JMJD2A-Tudor / H3K4me3 peptide binding; O75164; also: % is scaled to controls: 0 for no effect and ±100 for the full control effect; nearly all actives have a fitted effect of over 50% in size
BAZ2B block: BAZ2B (human) inhibition; AID 504333; AlphaScreen BAZ2B-H3K14Ac peptide displacement; Potency, µM (top dose mostly 114 µM), inactives show top-dose activity change, negative = inhibition, actives largely listed as inhibitors; actives 4.4% (n = 360,000); Q9UIF8; also: % is scaled to controls: 0 for no effect and ±100 for the full control effect; nearly all actives have a fitted effect of over 60% in size
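AlphaScreen luminescence quantifies BAZ2B engagement of H3K14Ac peptide; the protein and biotinylated peptide are both at 50 nM final, buffer PBS pH 7.4 with 0.01% Tween-20, all steps at room temperature.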
Sfp PPTase inh: inhibitors of Bacillus subtilis Sfp phosphopantetheinyl transferase; Q9F4F7; Biochemical Sfp PPTase activity, qHTS; Potency, µM, without a hit: largest response in the series, negative = inhibition, hits mostly inhibitors; actives 3.5% (n = 310,000);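 also: the enzyme is Sfp with the accession as filed and its product quenches rhodamine fluorescence; 0% = enzyme reaction without inhibitor and -100% = no enzyme wells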
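Compounds were incubated with enzyme (final 15 nM) for 15 min at room temperature before substrate addition started the reaction. Fluorescence at 525 nm excitation, 598 nm emission was recorded immediately and after 30 minutes.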
TDP1 block: blocks human tyrosyl-DNA phosphodiesterase 1 | Potency, µM (highest dose often 130 µM), for inactives: top-dose activity change, negative = inhibition, usual class: inhibitors | Q9NUW8 | actives 0.28% (n = 350,000) | AID 485290 | recombinant TDP1, AlphaScreen DNA substrate cleavage; also: % is scaled to controls: 0 for no effect and ±100 for the full control effect; nearly all actives have a fitted effect of over 40% in size
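Signal: AlphaScreen proximity between streptavidin donor and anti-FITC acceptor beads on intact substrate. Reaction: Tdp1 1 nM, substrate 15 nM final, 5 min RT after 15 min compound preincubation.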
G9a inh: inhibitors of human histone lysine methyltransferase G9a. Q96KQ7. G9a H3K9 monomethylation, AlphaScreen, 2 h. actives 8.8% (n = 350,000). Potency, µM (highest dose often 102 µM), without a hit: top-dose activity, negative = inhibition, actives largely listed as inhibitors; also: % is scaled to controls: 0 for no effect and ±100 for the full control effect; nearly all actives have a fitted effect of over 75% in size
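Chemiluminescent proximity detection of H3K9 monomethylation, read after 10 min bead incubation in the dark. Reaction: 20 nM G9a, 500 nM biotin-H3K9 peptide, 20 uM SAM cofactor, 2 h, room temperature, following 15 min enzyme-compound preincubation.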
* hit, by the source's call; u = inconclusive; x = no result given; [ ] = dose if it differs, or a comment. Calls follow the shape of the dose curve; as a rule, active = well fitted curve in the direction sought with a large enough effect; inconclusive = small, poorly fitted or top-dose-only effect, or another doubt; inactive = no such curve, though single readings can be large; an effect the other way counts as inactive or inconclusive. Potency is read from the fitted curve at half-maximal effect.

SMILES	HP1b chromo inh	JMJD2A Tudor	BAZ2B block	Sfp PPTase inh	TDP1 block	G9a inh
CCc1ccc(Nc2nnc(SCC(=O)Nc3sccc3C(N)=O)s2)cc1	0%	-33%	u	-15%	-1%	11µM*
Cc1cnc(C(=O)OCc2ccc(Br)cc2)cn1	-3%	-14%	15%	15%	1%	20%[59 µM]
CC(=O)NC(CC(=O)NC1CCCCC1)c1ccccc1 (centres undefined)	14%	-11%	-5%	5%	1%	10µM*
COc1ccc(Nc2nc(N/N=C/c3ccc(N(C)C)cc3)nc(C)c2[N+](=O)[O-])cc1	-8%	u	u	1%	11%	5µM*
CC(=O)N1CC(C)Oc2ccc(S(=O)(=O)NC(CC(=O)O)c3ccc(C)cc3C)cc21 (centres undefined)	22%[57 µM]	2%	-2%	18%	2%	79µM*
Cc1ccc(Oc2ccc(C(=O)NCc3ccncc3)cc2)cc1	27%	-31%	-17%	6%	4%	1%
O=c1oc(-c2ccc([N+](=O)[O-])cc2)nc2ccc(O)cc12	-11%	u	u	-4%	5%	40µM*
COc1c(Cl)cc(Cl)cc1/C=C/C(=O)c1ccc(NC(=O)c2cccs2)cc1	-6%	-35%	-36%	11%	3%	15%[59 µM]
CCn1cnc2cc(NS(=O)(=O)c3ccc(C)cc3)ccc21	22%	-14%	-30%	15%	-7%	-43%[59 µM]
O=c1[nH]c(=O)c2[nH]c(=O)[nH]c2[nH]1	x	x	x	9%	x	-39%[12.7 µM]
O=C(COc1ccc(Cl)cc1)OCc1cc(=O)n2nc(C3CC3)sc2n1	50%	1%	-4%	x	8%	23%[59 µM]
COc1ccc(NC(=O)c2cc3n(n2)C(C(F)(F)F)CC(c2ccc4c(c2)OCO4)N3)cc1OC (centres undefined)	-9%	u	u	8%	12%	28µM*
Cc1cccc(C(=O)NCCC(=O)NCc2ccccc2F)c1	24%	5%	11%	x	0%[56.1 µM]	-8%[2.33 µM]
CCOC(=O)c1c(C)[nH]c(C)c1C=O	13%	-4%	-31%	21%	2%	-3%
COC(=O)Cc1cc(=O)n(-c2nc3ccccc3[nH]2)[nH]1	27%	18µM*	7.9µM*	22%	7%	6%[59 µM]
COC(=O)C/C=C1\c2ccc3c(c2[C@@H](OC)[C@@H]1C)OCO3	x	x	x	4%	3%	x
CSc1nnc(NC(=O)c2nc(S(=O)(=O)Cc3ccccc3F)ncc2Cl)s1	16%[57 µM]	22µM*	-11%	u	3%	28µM*
O=C(N/N=C(\Cc1ncc[nH]1)c1ccccc1)c1cccnc1	24%	50µM*	14µM*	1%	8%	-11%
O=C(NCCc1ccccc1)C1CCN(C(=O)c2ccc(F)cc2)CC1	30%	3%	8%	-4%	5%	-11%
N#Cc1cccc(-c2nc(NCc3cccnc3)c3ccccc3n2)c1	x	x	x	-7%	x	2%[0.501 µM]
Clc1ccccc1C1=CC(c2ccco2)n2ncnc2N1 (centres undefined)	20%	-14%	-22%	8%	x	35µM*
COc1cc(/C=N/N2CCCCC2)cc(OC)c1O	-5%	-26%	-34%	45µM*	x	22µM*
Cc1cccc2c(C(=O)O)cc(-c3cccnc3)nc12	45%	11%	-31%	21%	4%	7%

High-throughput results (PubChem)
